Screening results: PubChem BioAssay, National Center for Advancing Translational Sciences (NCATS)
nsP2pro primary = CHIKV nsP2 protease inhibition, primary qHTS. AID 1964107. Q8JUX6. 1.1% of 31,000 active. FRET peptide cleavage, nsP2pro, fluorescence 1 h. Potency, µM (doses to about 24.9 µM), for the others: at the top dose activity change, negative = inhibition, usual class: inhibitors; also: nearly all actives have a fitted effect of over 60% in size
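Enzyme 150 nM, substrate 2.5 uM (both final); Tris-HCl 10 mM pH 8.0 + 0.01% Tween 20; cpd up to 25 uM, 7 pts; 15 min preinc., 1 h RT; fluorescence ex 525/em 598.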
nsP2 cell sec = inhibits CHIKV nsP2 protease in cells; 10% of 450 active; cell-based CHIKV nsP2 protease reporter assay; Potency, µM (highest dose often 51.1 µM), for inactives: at the top dose activity change, negative = inhibition, actives largely listed as inhibitors; AID 1964100; shares compounds with nsP2pro primary; also: nearly all actives have a fitted effect of over 70% in size
Target sequence (Q8JUX6 220-798 limits assumed): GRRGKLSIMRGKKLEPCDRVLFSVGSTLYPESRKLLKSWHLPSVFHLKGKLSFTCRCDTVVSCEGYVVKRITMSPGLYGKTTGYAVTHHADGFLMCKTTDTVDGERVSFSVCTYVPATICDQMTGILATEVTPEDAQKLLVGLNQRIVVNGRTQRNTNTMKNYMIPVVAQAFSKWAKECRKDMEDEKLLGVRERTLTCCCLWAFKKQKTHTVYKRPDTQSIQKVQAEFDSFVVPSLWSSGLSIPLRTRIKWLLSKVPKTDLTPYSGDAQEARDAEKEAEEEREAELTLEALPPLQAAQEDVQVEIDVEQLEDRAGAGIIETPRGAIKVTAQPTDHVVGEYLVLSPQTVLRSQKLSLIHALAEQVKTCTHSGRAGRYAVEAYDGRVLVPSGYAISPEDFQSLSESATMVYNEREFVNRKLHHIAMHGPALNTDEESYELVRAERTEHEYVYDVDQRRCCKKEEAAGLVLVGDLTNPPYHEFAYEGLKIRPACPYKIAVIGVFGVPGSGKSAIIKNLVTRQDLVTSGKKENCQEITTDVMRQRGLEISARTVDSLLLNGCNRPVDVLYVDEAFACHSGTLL
CHIKV NSP2 FL = inhibits full-length CHIKV NSP2 enzyme | shares compounds with nsP2pro primary | Full-length CHIKV NSP2 protease enzymatic counterscreen | Potency, µM (titrated, usually from 50.7 µM), for the others: at the highest dose activity change, negative = inhibition, actives largely listed as inhibitors | 39% of 410 active | AID 1964101; also: nearly all actives have a fitted effect of over 65% in size
Furin counter = inhibits human furin in a CHIKV nsP2 protease selectivity counterscreen | 6% of 410 active | Potency, µM (series often up to 50.6 µM), inactives show at the top dose activity change, negative = inhibition, hits mostly inhibitors | Recombinant human furin enzymatic counterscreen, fluorogenic substrate | shares compounds with nsP2pro primary
NS23 peptide cs = selectivity test for CHIKV nsP2 protease inhibitors: endogenous NS2/3 peptide. shares compounds with nsP2pro primary. Purified CHIKV nsP2 protease, endogenous NS2/3 peptide cleavage. Potency, µM (titrated, usually from 51 µM), for the others: top-dose activity change, negative = inhibition, actives largely listed as inhibitors. 34% of 410 active; also: nearly all actives have a fitted effect of over 55% in size
Papain counter = selectivity counter-screen for CHIKV nsP2 protease inhibitors: papain. 5% of 410 active. shares compounds with nsP2pro primary. AID 1964104. purified papain protease activity, enzymatic inhibition. Potency, µM (doses to about 51 µM), without a hit: at the highest dose activity change, negative = inhibition, usual class: inhibitors
nsP2pro conf qHTS = confirmation of CHIKV nsP2 protease inhibitors; 43% of 410 active; shares compounds with nsP2pro primary; CHIKV nsP2 protease enzymatic activity, qHTS; AID 1964105; Potency, µM (highest dose often 25.5 µM), for inactives: at the highest dose activity change, negative = inhibition, hits mostly inhibitors; also: nearly all actives have a fitted effect of over 75% in size
HCV NS3 counter = HCV NS3/4A protease inhibition, counterscreen; shares compounds with nsP2pro primary; HCV NS3/4A protease biochemical counterscreen; Potency, µM (highest dose often 50.9 µM), most hits filed as inhibitors; 20% of 410 active; also: nearly all actives have a fitted effect of over 55% in size
* = called active by the depositor; [ ] = another dose, or the depositor's remark. Many of the other results were omitted from the sample, so hits are more common in it than they were. Calls follow the shape of the full dose curve. % is scaled to controls: 0 for no effect and ±100 for the full control effect; potency is read from the fitted curve at half-maximal effect.

`O=C(O)C(Cl)Cl` gave nsP2pro primary 1%.
Screening CN(Cc1ccc(-c2ccccc2)cc1)C(=O)C1CC1 returned nsP2pro primary -15%[39.2 µM].
`CC[C@@H]1CCN[C@H](C(=O)N[C@@H]([C@H]2O[C@H](SC)[C@H](O)[C@@H](O)[C@H]2O)[C@H](C)Cl)C1` gave nsP2pro primary -6%.
COc1cccc(-c2ccc(CNc3ccc(N4CCN(C(=O)OC(C)(C)C)CC4)cc3)o2)c1 was read as nsP2pro primary 1%.
CN1C(=O)C(c2ccccc2)CC12CCN(S(=O)(=O)N(C)C)CC2 (stereo not given) was read as nsP2pro primary inactive.
Screening O=C1CO[C@H]2CN(c3ncccn3)C[C@H]2N1CC1CCCCC1 returned nsP2pro primary 2.2µM*, nsP2 cell sec -5%, CHIKV NSP2 FL -2%, Furin counter inconclusive, NS23 peptide cs 24µM*, Papain counter -1%, nsP2pro conf qHTS 3.7µM* and HCV NS3 counter 9.4µM*.
Screening O=C(Nc1nc2c(s1)CCCCCC2)Nc1ccc(F)cc1F returned nsP2pro primary -13%.
Screening O=C(Cc1ccccc1)Nc1sc2c(c1C(=O)Nc1ccccc1)CCCCC2 returned nsP2pro primary -28%.
For C[C@@H](CN1CCC(n2c(=O)[nH]c3cc(Cl)ccc32)CC1)NC(=O)c1ccc2ccccc2c1 the results were nsP2pro primary 0%.
For N#Cc1ccc(-c2ccc(C3Nc4ccccc4C(=O)N3O)o2)cc1 (stereo not given) the results were nsP2pro primary 10µM*, nsP2 cell sec 23µM*, CHIKV NSP2 FL 0%, Furin counter -14%, NS23 peptide cs -11%, Papain counter -17%, nsP2pro conf qHTS inconclusive and HCV NS3 counter inactive.
Screening COc1ccc(C(=O)NCC(c2cccnc2)N2CCN(c3ccccc3)CC2)cc1 (stereo not given) returned nsP2pro primary -10%.
For Nc1ccc2c(c1)C(=O)NS2(=O)=O the results were nsP2pro primary inactive.
For COC(=O)/C=C/C12COC(C)(C)C1C(O)C(OC(C)=O)C1(C)C2CCC2(C)C(c3ccoc3)OC(=O)C3OC321 (stereo not given) the results were nsP2pro primary inconclusive, nsP2 cell sec 5%[17.6 µM], CHIKV NSP2 FL -8%[17.3 µM], Furin counter -7%[17.3 µM], NS23 peptide cs -15%[17.2 µM], Papain counter 5%[17.2 µM], nsP2pro conf qHTS -4%[8.62 µM] and HCV NS3 counter inactive.
Screening Cc1ccccc1C(=O)N1CCc2cc(N3CCC(NC(=O)Cc4ccccc4)C3)ccc21 (stereo not given) returned nsP2pro primary inactive.
Screening O=C1Nc2ccccc2/C1=C\c1ccc([N+](=O)[O-])cc1 returned nsP2pro primary -9%.
Screening N#CN1CCC[C@@H](n2nc(-c3ccc(Oc4ccc(F)cc4F)cc3)c(C(N)=O)c2N)C1 returned nsP2pro primary inconclusive, nsP2 cell sec -10%, CHIKV NSP2 FL 18µM*, Furin counter -9%, NS23 peptide cs inconclusive, Papain counter inconclusive, nsP2pro conf qHTS 7.1µM* and HCV NS3 counter inactive.
`CCN(c1cc(-c2ccc(CN3CCOCC3)cc2)cc(C(=O)NCc2c(C)cc(C)[nH]c2=O)c1C)C1CCOCC1` gave nsP2pro primary -14%.
Cc1nn(-c2ccccc2)c2c1C(C)N(C1CCN([S+](=O)([O-])c3ccccc3)CC1)C2=O (stereo not given) was read as nsP2pro primary inactive.
Screening Cc1ccc(NC(=O)CN2C(=O)N/C(=C\c3cccn3-c3ccc(C(=O)NC#N)cc3)C2=O)cc1 returned nsP2pro primary inactive.
`O=C(NCCc1c[nH]c2ccc(O)cc12)c1ccc2ccccc2c1O` gave nsP2pro primary 2%.
CCOc1cccc(CN2CC(C(=O)NCc3ccncc3)C3(CCOCC3)C2)c1 (stereo not given) was read as nsP2pro primary 2%.
For CC(C)=CCC/C(C)=C/CC/C(C)=C/CC/C(C)=C/CC1=C(C)C(=O)c2ccccc2C1=O the results were nsP2pro primary -27%.
Screening CC1CCc2c(cc(Br)c(F)c2Br)N1C=O (stereo not given) returned nsP2pro primary inconclusive, nsP2 cell sec -27%, CHIKV NSP2 FL inconclusive, Furin counter 3%, NS23 peptide cs inconclusive, Papain counter -9%, nsP2pro conf qHTS inconclusive and HCV NS3 counter inconclusive.
For CCCCCC/C=C\CCCCCCCC(=O)O the results were nsP2pro primary 10%.
`CCOC(=O)c1c(-c2ccc(C)cc2)csc1NC(=O)c1cc(-c2ccc(OC)cc2)on1` gave nsP2pro primary -20%.
Screening O=C1c2cccc(O)c2C(=O)c2c(O)cc(CO)cc21 returned nsP2pro primary inconclusive, nsP2 cell sec -9%, CHIKV NSP2 FL -1%, Furin counter -6%, NS23 peptide cs -13%, Papain counter -13%, nsP2pro conf qHTS 10% and HCV NS3 counter inactive.
O=C(CCC1CCCC1)Nc1ccc(-c2nnc3n2CCCC3)cc1 was read as nsP2pro primary 5%.
For Nc1cccc(-c2ccc(NC(=O)c3cccs3)cn2)c1 the results were nsP2pro primary -14%.
Screening CCOc1ccc(C(c2c(O)cc(C)n(CCOC)c2=O)N2CCN(c3ccccc3F)CC2)cc1 (stereo not given) returned nsP2pro primary 13µM*.
`N#CC1=C2SCN(C3CCCCC3)CN2C(=O)CC1c1ccc(Cl)cc1` (stereo not given) gave nsP2pro primary 72%.
For CC(C)(NC(=O)Nc1ccccc1Cl)C(=O)N1CCC(C(=O)O)CC1 the results were nsP2pro primary -4%.
`CC(C)CCNC(=O)[C@H](CC(C)C)NC(=O)[C@H]1O[C@@H]1C(=O)O` gave nsP2pro primary -10%.
For Cc1ccc(CN2CC[C@H](c3nnc(-c4ccco4)o3)C2)o1 the results were nsP2pro primary 2%[39.2 µM].
